Measurements taken from PubChem BioAssay AID1021 (Emory University Molecular Libraries Screening Center, 2008).
The campaign covered roughly 220,000 compounds. About 2,100 (0.95%) were called active. The sample holds actives, similar compounds and a random draw of the others, so the mix is not that of the screen. Values without a mark were called inactive.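 How the source made its calls: active means compounds that cut the binding signal by more than half at the single screening dose; inactive means the rest.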

Molecular target: Induced myeloid leukemia cell differentiation protein Mcl-1 (Homo sapiens) (UniProt Q07820)
Assay: Mcl-1/Bid binding inhibitors, primary screen, biochemical, TR-FRET, 1536-well (AID 1021);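 further: His-tagged Mcl-1 with europium anti-His antibody binding Bid BH3 peptide; 0% = Mcl-1 plus peptide wells and 100% = peptide-only wells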
Details: TR-FRET Mcl-1/Bid-Dy647 peptide binding, at 21.7 µM, active compounds read high

Induced myeloid leukemia cell differentiation protein Mcl-1 (Homo sapiens), sequence (Q07820 whole entry, looked up): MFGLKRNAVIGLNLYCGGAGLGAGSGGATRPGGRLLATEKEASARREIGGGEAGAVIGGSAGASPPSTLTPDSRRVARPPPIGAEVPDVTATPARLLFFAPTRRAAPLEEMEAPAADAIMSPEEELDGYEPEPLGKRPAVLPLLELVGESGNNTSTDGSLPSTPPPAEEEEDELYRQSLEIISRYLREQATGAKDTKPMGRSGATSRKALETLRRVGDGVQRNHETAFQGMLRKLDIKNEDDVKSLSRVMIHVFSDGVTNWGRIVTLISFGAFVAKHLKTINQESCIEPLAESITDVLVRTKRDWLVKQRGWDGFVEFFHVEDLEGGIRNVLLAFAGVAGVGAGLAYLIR

| Structure (SMILES) | inhibition |
| --- | --- |
| O=[N+]([O-])c1cccc(C2=NCCS2)c1 | -9.78% |
| CN(Cc1ccccn1)Cc1nc(-c2ccc(Cl)cc2)no1 | 3.34% |
| O=C(CCCl)Nc1ccc(S(=O)(=O)NCc2ccco2)cc1 | -69.5% |
| Cc1c(C=O)c2ccccc2n1CC(=O)O | -7.49% |
| CCOC(=O)CNC(=O)CSc1nnc(COc2ccc(Cl)cc2)n1CC | 59% (active) |
| CCOC(=O)c1cnc(COc2ccccc2Cl)[nH]c1=O | 7.19% |
| COC(=O)c1c(C(=O)OC)c2n(c1C)CCS2 | -18.6% |
| CCOc1ccc(N=C2NC(=O)S/C2=C\c2ccc(O)cc2)cc1 | 85.2% (active) |
| Cc1cccc(NC(=O)c2cc(N3C(=O)CCC3=O)ccc2Cl)n1 | 69.1% (active) |
| CCC(=O)Nc1cccc(C2=NOC3(C2)C[C@@H](C(N)=O)N(C(=O)c2cc([N+](=O)[O-])cc([N+](=O)[O-])c2C)C3)c1 (stereo partly specified) | -35.2% |
| CCNC(=O)NC(=O)C(C)OC(=O)C1CCN(S(=O)(=O)c2ccccc2F)CC1 (stereo unspecified) | -21.6% |
| COc1ccc2[nH]c(=S)cc(C)c2c1 | -43.7% |
| COc1ccccc1-n1cn[nH]c1=S | -143% |
| N#Cc1c(N)nc2c(c1N)CC(C(F)(F)F)O2 (stereo unspecified) | 1.45% |
| O=C(O)/C=C/c1cn(Cc2ccccc2)nc1-c1cccs1 | -0.35% |
| CNC(=O)c1cccc2nc3ccccc3nc12 | -18.3% |
| CCOc1cc(C(=O)OCC(=O)Nc2cccc(C)c2)ccc1OCC(=O)N1CCOCC1 | -54% |
| Cc1ccc(N=Nc2c(C)[nH]n(-c3ccccc3)c2=O)cc1 | -11.4% |
| Cc1ccc(-c2cc(C(=O)NN)n[nH]2)o1 | -33.4% |
| COc1ccc(/C=C/CN2CCN(Cc3ccc(C)cc3)C(CCO)C2)cc1 (stereo unspecified) | -9.23% |
| COCCCNCC(=O)Nc1sc(C)c(C)c1C(=O)OC | 63.5% (active) |
| COc1cccc(/C=N/NC(=O)c2[nH]nc3c2CCc2ccccc2-3)c1O | 53.3% (active) |
| COc1ccc(C(=O)NCC(=O)N/N=C/c2ccc([N+](=O)[O-])o2)cc1OC | -51.1% |
| CC(C)C[C@H](CO)Nc1nc(N(C)c2cccc(Cl)c2)c2ncn(C(C)C)c2n1 | -56.4% |
| O=C(O)CCn1cc(/C=C/C(=O)c2ccc(Cl)cc2)c(-c2cccc(Br)c2)n1 | 69.2% (active) |
| CCc1ccccc1N1CN(Cc2ccco2)CNC1=S | -26.9% |
